# How the values were obtained:
# Test in all cases: DAPPL (digital affinity profiling via proximity ligation, sequencing); 10 mM Tris-HCl pH 7.5, 50 mM NaCl, 1 mM DTT, 4% glycerol, room temperature, 30 min; GST-TFs on glutathione beads, 16-mer random dsDNA library, 0.1% formaldehyde crosslink after washing; high values mean tight binding
# Settings in all cases: protein: recombinant; tags: N-terminal GST; dsDNA, one strand shown
# FLI1 = target: T1, FLI1 (Homo sapiens, UniProt Q01543 1-452)
# T1 sequence: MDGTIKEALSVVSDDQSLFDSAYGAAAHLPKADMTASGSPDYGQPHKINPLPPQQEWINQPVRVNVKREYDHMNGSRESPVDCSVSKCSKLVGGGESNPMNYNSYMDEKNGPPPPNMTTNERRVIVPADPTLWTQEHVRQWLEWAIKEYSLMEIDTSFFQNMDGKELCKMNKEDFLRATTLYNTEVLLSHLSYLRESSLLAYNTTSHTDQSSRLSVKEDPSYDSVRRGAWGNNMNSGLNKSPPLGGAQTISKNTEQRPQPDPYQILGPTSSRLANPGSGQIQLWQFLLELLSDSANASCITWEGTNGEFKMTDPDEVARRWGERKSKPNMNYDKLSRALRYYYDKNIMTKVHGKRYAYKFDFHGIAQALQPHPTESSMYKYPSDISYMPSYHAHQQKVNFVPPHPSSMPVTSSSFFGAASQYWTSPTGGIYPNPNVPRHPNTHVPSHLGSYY
# In short: (§1)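 In yeast, human transcription factors were expressed with a GST fusion, then pulled down on glutathione beads and given DNA barcodes. Pooled with a tag-only sample, they were exposed to 200 nmole of a 16-mer random double-stranded DNA library (Tris/NaCl/DTT/glycerol buffer, room temperature, 30 min), washed, crosslinked with 0.1% formaldehyde, proximity-ligated using BsaI/T4 ligase for 1 h at 37 °C, PCR-amplified and read on an Illumina NextSeq500. Each hexamer's frequency of reads for a factor, divided by the matching frequency for the tag-only sample, gives the binding signal.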
# GABPA = target: T2, GABPA (Homo sapiens, UniProt Q06546 1-454)
# T2 sequence: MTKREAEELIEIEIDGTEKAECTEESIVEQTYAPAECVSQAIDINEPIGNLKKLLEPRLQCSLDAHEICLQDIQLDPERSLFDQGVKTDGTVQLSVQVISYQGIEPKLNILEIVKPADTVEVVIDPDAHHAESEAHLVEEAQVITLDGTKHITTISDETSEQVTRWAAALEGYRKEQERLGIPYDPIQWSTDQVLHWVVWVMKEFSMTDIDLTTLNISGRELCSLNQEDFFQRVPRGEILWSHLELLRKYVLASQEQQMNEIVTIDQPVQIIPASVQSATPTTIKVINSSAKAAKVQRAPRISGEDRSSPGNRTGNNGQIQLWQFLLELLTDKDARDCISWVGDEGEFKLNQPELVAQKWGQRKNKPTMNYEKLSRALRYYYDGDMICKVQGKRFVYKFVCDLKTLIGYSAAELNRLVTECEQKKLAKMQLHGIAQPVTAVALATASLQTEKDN
# In short: as §1
# EHF = target: T3, EHF (Homo sapiens, UniProt Q9NZC4 1-300)
# T3 sequence: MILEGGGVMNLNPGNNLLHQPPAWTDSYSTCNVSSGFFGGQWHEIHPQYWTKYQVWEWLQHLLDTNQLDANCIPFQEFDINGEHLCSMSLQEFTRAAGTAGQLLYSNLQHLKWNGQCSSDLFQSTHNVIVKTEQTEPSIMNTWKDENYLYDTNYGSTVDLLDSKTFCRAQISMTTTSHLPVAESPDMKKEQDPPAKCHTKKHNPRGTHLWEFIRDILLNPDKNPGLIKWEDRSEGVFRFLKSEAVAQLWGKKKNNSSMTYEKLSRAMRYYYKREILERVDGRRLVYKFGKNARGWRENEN
# In short: as §1
# ELK3 = target: T4, ELK3 (Homo sapiens, UniProt P41970 1-407)
# T4 sequence: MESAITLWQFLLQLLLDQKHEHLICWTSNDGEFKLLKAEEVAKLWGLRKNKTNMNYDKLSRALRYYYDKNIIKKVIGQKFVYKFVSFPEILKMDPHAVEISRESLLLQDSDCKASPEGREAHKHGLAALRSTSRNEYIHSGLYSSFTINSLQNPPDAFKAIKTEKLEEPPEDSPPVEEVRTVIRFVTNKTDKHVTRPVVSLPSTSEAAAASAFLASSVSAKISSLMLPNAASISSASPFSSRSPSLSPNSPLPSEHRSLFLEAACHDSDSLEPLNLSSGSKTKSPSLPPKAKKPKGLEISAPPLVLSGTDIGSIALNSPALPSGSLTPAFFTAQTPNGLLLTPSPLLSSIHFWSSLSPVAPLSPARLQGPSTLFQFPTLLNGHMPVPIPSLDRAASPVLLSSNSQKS
# In short: as §1
# SPIC = target: T5, SPIC (Homo sapiens, UniProt Q8N5J4 1-248)
# T5 sequence: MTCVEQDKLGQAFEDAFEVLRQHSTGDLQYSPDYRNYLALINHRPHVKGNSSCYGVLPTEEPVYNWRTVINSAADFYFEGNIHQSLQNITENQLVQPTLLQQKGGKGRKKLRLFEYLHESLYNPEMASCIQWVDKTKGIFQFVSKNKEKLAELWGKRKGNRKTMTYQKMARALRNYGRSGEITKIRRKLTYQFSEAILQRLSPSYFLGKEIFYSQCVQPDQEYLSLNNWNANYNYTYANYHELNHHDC
# In short: as §1
# ELK4 = target: T6, ELK4 (Homo sapiens, UniProt P28324-2 1-405)
# T6 sequence: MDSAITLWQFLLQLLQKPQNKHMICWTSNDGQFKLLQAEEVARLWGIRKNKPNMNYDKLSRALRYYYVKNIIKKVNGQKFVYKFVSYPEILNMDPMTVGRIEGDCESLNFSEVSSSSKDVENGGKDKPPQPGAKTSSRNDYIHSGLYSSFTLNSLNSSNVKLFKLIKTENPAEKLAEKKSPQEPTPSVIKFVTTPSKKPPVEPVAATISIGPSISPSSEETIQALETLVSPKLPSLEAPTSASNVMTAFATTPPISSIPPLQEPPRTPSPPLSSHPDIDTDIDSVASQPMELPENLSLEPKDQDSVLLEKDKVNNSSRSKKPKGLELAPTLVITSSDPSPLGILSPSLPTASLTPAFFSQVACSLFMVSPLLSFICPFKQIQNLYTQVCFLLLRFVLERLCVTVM
# In short: as §1
# ELF3 = target: T7, ELF3 (Homo sapiens, UniProt P78545 1-371)
# T7 sequence: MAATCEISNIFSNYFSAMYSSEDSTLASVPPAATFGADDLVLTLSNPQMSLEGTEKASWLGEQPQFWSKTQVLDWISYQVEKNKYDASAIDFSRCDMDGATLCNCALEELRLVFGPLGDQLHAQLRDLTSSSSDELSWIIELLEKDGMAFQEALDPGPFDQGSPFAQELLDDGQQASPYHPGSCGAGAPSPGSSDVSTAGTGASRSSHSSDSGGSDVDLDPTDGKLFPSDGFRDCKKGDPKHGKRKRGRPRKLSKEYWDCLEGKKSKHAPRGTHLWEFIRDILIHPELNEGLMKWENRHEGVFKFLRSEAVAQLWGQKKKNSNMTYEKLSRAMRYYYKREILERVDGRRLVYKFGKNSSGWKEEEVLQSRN
# In short: as §1
# ETV1 = ETV1 (Homo sapiens, UniProt P50549 1-477)
# Sequence of ETV1 (P50549 whole entry): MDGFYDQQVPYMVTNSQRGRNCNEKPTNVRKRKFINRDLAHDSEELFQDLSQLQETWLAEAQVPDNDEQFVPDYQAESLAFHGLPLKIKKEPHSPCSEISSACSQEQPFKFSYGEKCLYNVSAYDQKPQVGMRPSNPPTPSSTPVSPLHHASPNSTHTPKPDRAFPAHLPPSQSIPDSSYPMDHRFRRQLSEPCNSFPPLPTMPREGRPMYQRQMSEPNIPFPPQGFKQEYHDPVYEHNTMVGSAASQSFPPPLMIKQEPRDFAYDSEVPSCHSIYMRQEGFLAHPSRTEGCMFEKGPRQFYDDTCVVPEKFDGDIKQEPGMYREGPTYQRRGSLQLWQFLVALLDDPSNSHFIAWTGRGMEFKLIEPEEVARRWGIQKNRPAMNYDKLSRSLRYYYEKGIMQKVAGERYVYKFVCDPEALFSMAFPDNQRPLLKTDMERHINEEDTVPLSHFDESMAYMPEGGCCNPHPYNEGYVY
# In short: as §1
# ERF = target: T8, ERF (Homo sapiens, UniProt P50548 1-548)
# T8 sequence: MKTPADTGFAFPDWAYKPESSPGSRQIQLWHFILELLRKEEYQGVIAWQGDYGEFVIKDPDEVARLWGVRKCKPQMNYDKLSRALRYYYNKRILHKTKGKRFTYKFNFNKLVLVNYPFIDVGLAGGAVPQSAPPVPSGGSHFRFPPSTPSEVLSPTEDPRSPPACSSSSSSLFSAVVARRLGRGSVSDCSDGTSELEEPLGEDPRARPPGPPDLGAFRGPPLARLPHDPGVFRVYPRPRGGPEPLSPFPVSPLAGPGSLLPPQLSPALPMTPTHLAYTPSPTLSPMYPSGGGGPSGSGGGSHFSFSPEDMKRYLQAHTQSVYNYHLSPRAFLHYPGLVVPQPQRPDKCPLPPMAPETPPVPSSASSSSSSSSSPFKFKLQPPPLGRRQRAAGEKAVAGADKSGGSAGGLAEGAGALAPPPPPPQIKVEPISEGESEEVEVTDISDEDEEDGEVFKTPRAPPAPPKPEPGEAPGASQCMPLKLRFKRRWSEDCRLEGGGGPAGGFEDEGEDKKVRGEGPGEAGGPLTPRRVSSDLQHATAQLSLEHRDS
# In short: as §1
# ETV3L = target: T9, ETV3L (Homo sapiens, UniProt Q6ZN32 1-361)
# T9 sequence: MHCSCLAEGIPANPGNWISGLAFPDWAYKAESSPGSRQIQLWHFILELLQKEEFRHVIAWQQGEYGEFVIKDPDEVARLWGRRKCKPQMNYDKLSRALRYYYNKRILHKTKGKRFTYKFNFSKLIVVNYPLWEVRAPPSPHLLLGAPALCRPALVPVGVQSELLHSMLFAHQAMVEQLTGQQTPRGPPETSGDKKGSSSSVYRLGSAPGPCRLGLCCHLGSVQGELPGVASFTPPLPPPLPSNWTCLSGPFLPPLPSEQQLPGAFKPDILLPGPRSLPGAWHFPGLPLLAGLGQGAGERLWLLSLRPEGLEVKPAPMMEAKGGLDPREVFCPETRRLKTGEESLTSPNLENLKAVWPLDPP
# In short: as §1
# SPDEF = target: T10, SPDEF (Homo sapiens, UniProt O95238 1-335)
# T10 sequence: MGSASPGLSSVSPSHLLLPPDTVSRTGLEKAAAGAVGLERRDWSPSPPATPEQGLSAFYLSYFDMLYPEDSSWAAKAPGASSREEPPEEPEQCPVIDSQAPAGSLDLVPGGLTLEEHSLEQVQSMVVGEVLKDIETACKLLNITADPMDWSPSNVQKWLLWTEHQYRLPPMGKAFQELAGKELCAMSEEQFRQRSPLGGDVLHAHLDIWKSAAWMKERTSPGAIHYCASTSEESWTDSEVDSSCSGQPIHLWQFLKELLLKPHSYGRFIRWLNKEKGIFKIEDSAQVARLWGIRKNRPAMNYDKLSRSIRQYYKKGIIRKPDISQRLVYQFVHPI
# In short: as §1
# ETV7 = target: T11, ETV7 (Homo sapiens, UniProt Q9Y603 1-341)
# T11 sequence: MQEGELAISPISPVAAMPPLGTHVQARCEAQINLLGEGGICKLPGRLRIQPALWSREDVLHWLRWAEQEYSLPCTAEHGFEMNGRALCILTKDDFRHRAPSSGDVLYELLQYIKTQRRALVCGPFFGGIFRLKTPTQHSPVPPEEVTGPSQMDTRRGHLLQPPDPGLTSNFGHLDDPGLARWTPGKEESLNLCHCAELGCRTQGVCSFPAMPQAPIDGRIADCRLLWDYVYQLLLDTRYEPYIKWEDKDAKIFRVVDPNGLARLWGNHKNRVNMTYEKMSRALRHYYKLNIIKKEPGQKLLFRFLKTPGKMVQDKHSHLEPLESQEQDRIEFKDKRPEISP
# In short: as §1
# ELF5 = target: T12, ELF5 (Homo sapiens, UniProt Q9UKW6-2 1-255)
# T12 sequence: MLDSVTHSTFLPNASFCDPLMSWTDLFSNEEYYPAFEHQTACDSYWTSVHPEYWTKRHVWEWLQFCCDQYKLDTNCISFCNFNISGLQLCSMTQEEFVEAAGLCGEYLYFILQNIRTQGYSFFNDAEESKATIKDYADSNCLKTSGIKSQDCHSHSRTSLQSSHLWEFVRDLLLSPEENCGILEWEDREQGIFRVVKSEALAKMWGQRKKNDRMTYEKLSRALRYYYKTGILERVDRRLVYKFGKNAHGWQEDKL
# In short: as §1
# ETV3 = target: T13, ETV3 (Homo sapiens, UniProt P41162-2 1-143)
# T13 sequence: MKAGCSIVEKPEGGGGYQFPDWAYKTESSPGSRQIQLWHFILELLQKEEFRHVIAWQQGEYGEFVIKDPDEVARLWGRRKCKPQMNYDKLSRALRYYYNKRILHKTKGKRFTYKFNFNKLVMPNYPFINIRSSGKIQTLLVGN
# In short: as §1
# ETV6 = ETV6 (Homo sapiens, UniProt P41212 1-452)
# Sequence of ETV6 (P41212 whole entry): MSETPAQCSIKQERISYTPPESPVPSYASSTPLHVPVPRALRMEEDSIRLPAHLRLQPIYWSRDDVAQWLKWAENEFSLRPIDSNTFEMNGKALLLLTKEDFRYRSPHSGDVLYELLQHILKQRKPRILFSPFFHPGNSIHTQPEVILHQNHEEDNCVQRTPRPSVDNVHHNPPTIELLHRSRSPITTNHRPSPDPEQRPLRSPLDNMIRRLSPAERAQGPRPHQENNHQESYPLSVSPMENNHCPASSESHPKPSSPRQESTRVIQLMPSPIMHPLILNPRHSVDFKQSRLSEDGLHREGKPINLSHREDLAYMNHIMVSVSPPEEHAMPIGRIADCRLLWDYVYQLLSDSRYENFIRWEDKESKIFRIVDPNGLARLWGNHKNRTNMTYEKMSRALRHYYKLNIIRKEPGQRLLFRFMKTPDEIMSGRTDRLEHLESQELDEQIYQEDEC
# In short: as §1
sequence,measurement,setting,value
GTTTGT,binding signal,FLI1,"1.15 fold enrichment (6-mer frequency, TF over GST control)"
same,binding signal,GABPA,"1.03 fold enrichment (6-mer frequency, TF over GST control)"
same,binding signal,EHF,"1.03 fold enrichment (6-mer frequency, TF over GST control)"
same,binding signal,ELK3,"1.06 fold enrichment (6-mer frequency, TF over GST control)"
same,binding signal,SPIC,"1.01 fold enrichment (6-mer frequency, TF over GST control)"
same,binding signal,ELK4,"1.19 fold enrichment (6-mer frequency, TF over GST control)"
same,binding signal,ELF3,"1.07 fold enrichment (6-mer frequency, TF over GST control)"
same,binding signal,ETV1,"1.04 fold enrichment (6-mer frequency, TF over GST control)"
same,binding signal,ERF,"1.06 fold enrichment (6-mer frequency, TF over GST control)"
same,binding signal,ETV3L,"1.06 fold enrichment (6-mer frequency, TF over GST control)"
same,binding signal,SPDEF,"1.01 fold enrichment (6-mer frequency, TF over GST control)"
same,binding signal,ETV7,"1.11 fold enrichment (6-mer frequency, TF over GST control)"
same,binding signal,ELF5,"1.03 fold enrichment (6-mer frequency, TF over GST control)"
same,binding signal,ETV3,"1.06 fold enrichment (6-mer frequency, TF over GST control)"
same,binding signal,ETV6,"1.11 fold enrichment (6-mer frequency, TF over GST control)"

# — PMC7862700, “An all-to-all approach to the identification of sequence-specific readers for epigenetic DNA modifications on cytosine”
